# In PubChem BioAssay:
# Active and inactive are the calls of the source. Unless noted, how the calls were made is not given here.
# Experiments:
# [1] = HepG2 liver cancer cell viability effects, profiling panel, resazurin fluorescence, 24 h, PK04 Diversity Set (AID 1172); details: higher = more signal; further: test concentration not given here
# [2] = basal S. cerevisiae growth modulation, no modifier, primary screen, OD600, strain BY4716, 24 h, basal condition (AID 1173); details: OD600, 24 h, higher = more signal, called active from +8 up or from −8 down
# [3] = MM1S myeloma cell viability, profiling panel, resazurin fluorescence, basal, 24 h, PK04 Diversity Set (AID 1174); details: higher = more signal, called active from +8 up or from −8 down;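 further: MM1S multiple myeloma cell line; test concentration not given here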
# [4] = biological target: Dihydroorotate dehydrogenase (quinone), mitochondrial (Plasmodium falciparum (isolate 3D7)) (UniProt Q08210); assay: PfDHODH enzyme inhibitors, primary screen, biochemical, C-terminal His tag, absorbance 600 nm (AID 1175); details: DCIP absorbance 600 nm, higher = more signal, called active from +8 up or from −8 down;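 further: recombinant parasite enzyme with a five histidine tag at its C terminus; test concentration not given here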
# [5] = P. aeruginosa biofilm formation inhibitors, primary screen, strain PAO1, LB-PBS medium, absorbance 600 nm (AID 1176); further: test concentration not given here; details: P. aeruginosa PAO1 growth/biofilm, A600, 12 h; higher = more signal
# [6] = S. cerevisiae RM11-1a growth modifiers, primary screen, strain RM11-1a, OD600, basal, 24 h (AID 1177); details: OD600, 24 h, higher = more signal, called active from +8 up or from −8 down;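 further: cultures grown under basal conditions with no added stressor; test concentration not given here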
# [7] = E. coli acrAB mutant growth effects, primary screen, E. coli filamentation inducers, strain DRC39, OD650, 24 h (AID 1178); details: higher = more signal, called active from +8 up or from −8 down;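 further: growth measured as culture turbidity by optical density at 650 nm; test concentration not given here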
# [8] = E. coli acrAB mutant growth effects, primary screen, E. coli filamentation inducers, strain DRC39, OD650, 48 h (AID 1179);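 further: screen aims at cell division blockers that make cells filament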; details: E. coli DRC39 delta-acrAB growth, higher = more signal, called active from +8 up or from −8 down
# [9] = RPMI8226 myeloma cell viability, profiling panel, resazurin fluorescence, basal, 24 h, PK04 Diversity Set (AID 1180); details: higher = more signal;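 further: RPMI8826 multiple myeloma cell line at 5000 cells per well; test concentration not given here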
# [10] = biological target: E3 ubiquitin-protein ligase XIAP (Homo sapiens) (UniProt P98170); assay: XIAP binders, primary screen, biophysical, small-molecule microarray, fluorescence 635 nm (AID 1181); details: small-molecule microarray binding, higher = more signal;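 further: score merges 667 nm emission and signal to noise over triplicate slides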
# E3 ubiquitin-protein ligase XIAP (Homo sapiens), sequence (P98170 whole entry, looked up): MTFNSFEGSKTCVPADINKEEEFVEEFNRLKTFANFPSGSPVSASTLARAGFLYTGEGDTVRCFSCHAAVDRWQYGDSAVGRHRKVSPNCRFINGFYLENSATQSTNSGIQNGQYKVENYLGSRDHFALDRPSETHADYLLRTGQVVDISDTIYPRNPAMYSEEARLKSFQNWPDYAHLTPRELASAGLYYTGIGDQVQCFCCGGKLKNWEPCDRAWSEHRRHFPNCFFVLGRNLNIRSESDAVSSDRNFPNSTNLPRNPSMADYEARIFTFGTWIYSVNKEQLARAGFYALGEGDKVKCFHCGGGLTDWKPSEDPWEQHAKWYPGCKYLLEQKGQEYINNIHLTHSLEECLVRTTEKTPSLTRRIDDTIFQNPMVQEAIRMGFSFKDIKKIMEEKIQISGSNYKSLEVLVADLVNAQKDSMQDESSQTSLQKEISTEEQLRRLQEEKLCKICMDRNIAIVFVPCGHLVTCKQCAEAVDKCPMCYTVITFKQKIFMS
# Dihydroorotate dehydrogenase (quinone), mitochondrial (Plasmodium falciparum (isolate 3D7)), sequence (Q08210 whole entry, looked up): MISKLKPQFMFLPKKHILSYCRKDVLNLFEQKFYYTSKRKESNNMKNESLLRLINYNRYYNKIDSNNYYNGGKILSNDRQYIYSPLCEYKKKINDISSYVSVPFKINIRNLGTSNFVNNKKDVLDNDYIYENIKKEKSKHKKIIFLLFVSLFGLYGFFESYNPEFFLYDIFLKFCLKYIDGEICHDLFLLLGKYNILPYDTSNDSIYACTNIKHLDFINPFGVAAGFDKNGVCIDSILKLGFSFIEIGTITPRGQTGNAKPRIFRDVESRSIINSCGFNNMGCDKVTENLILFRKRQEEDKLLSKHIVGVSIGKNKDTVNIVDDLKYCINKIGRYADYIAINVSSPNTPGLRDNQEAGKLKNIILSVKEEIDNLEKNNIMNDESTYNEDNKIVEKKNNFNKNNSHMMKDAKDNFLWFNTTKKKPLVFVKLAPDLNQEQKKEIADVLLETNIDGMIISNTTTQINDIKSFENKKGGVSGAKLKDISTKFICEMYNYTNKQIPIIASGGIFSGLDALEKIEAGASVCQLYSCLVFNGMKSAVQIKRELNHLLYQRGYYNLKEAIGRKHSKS
Structure (SMILES),z-score [1],z-score [2],z-score [3],composite z-score [4],z-score [5],z-score [6],z-score [7],z-score [8],z-score [9],composite z-score [10]
COc1ccc(COC(=O)NN=C2C[C@@H](O)[C@@H](O)[C@@H]3[C@@H]4C(=O)N(Cc5ccc6c(c5)OCO6)C(=O)[C@@H]4CC[C@@H]23)cc1,0.466,-0.839 (inactive),0.401 (inactive),-1.68 (inactive),2.55 (inactive),-1.83 (inactive),-0.459 (inactive),-0.279 (inactive),1.24,-0.0792
C=CC[C@@H]1C=C[C@H](ON=C2c3cc(OC)ccc3O[C@H](c3cccc(OC)c3)[C@H]2O)[C@@H](CO)O1,-1.38,-0.903 (inactive),-1.15 (inactive),-0.726 (inactive),0.113 (inactive),-0.7 (inactive),0.57 (inactive),0.741 (inactive),-1.37,-0.0834
CC(C)=CCCC(C)=CCON=C1C[C@@H](O)[C@@H](O)[C@@H]2[C@@H]3C(=O)N(C[C@@H]4CCCO4)C(=O)[C@@H]3CC[C@@H]12,0.502,-0.242 (inactive),-0.041 (inactive),-0.111 (inactive),-0.261 (inactive),0.348 (inactive),0.122 (inactive),0.511 (inactive),0.424,-0.264
O=C(CS)NCCCCCNC(=O)[C@H]1C[C@H]2C(=O)N3CCC[C@H]3C(=O)N2[C@H]1c1cccc(OCCO)c1,0.0716,-0.358 (inactive),0.85 (inactive),0.274 (inactive),-0.667 (inactive),0.18 (inactive),-0.201 (inactive),0.36 (inactive),0.472,0.0785
O=C1[C@H]2[C@H]3[C@H](O)[C@H](O)CC(=NOCc4ccccc4)[C@H]3CC[C@H]2C(=O)N1C[C@@H]1CCCO1,0.648,0.243 (inactive),0.18 (inactive),-0.279 (inactive),0.696 (inactive),-0.485 (inactive),-0.359 (inactive),-0.103 (inactive),-0.323,-0.0773
CC(C)CON=C1C[C@@H](O)[C@@H](O)[C@@H]2[C@@H]3C(=O)N([C@@H](C)c4ccccc4)C(=O)[C@@H]3CC[C@H]12,0.0096,-1.45 (inactive),-0.0393 (inactive),-0.0804 (inactive),0.07 (inactive),0.351 (inactive),0.595 (inactive),0.675 (inactive),0.333,-0.166
c1ccc(C2NCCc3c2[nH]c2ccccc32)cc1 (stereo not given),0.278,-2.91 (inactive),-0.104 (inactive),-11 (active),0.107 (inactive),-0.104 (inactive),-0.832 (inactive),-1.79 (inactive),-0.326,0.0043
COC(=O)CC=C[C@@H](C)[C@@H](C=NO[C@@H](C)c1cc(-c2c(C)cc(C)cc2C)no1)OC,-0.295,-0.408 (inactive),-0.656 (inactive),-2.58 (inactive),-0.728 (inactive),-0.357 (inactive),-0.716 (inactive),-2.26 (inactive),0.197,-0.124
CO[C@@H]1COC(=O)CCC[C@@H](C)[C@H](OC)COC(=O)CCC[C@H]1C,0.733,1.47 (inactive),0.367 (inactive),-0.0732 (inactive),-0.667 (inactive),1.6 (inactive),0.265 (inactive),-0.65 (inactive),0.276,-0.256
CN1C(=O)C2C=CC(C(O)c3ccc(Br)cc3)N(N(c3ccccc3)c3ccccc3)C2C1=O (stereo not given),-0.456,0.431 (inactive),-1.19 (inactive),1.02 (inactive),1.01 (inactive),1.32 (inactive),-0.499 (inactive),-0.283 (inactive),-0.629,-0.0255
C=CC[C@]1(C(=O)NCc2ccccc2)N=C(c2ccc(OCCCO)cc2)O[C@H]1c1ccccc1,0.527,-0.127 (inactive),-0.223 (inactive),-0.649 (inactive),-0.193 (inactive),1.15 (inactive),0.0557 (inactive),-0.126 (inactive),-0.0458,-0.102
[N-]=[N+]=Nc1ccccc1C[C@@]1(C(N)=O)N=C(c2ccc(OCCCO)cc2)O[C@@H]1c1ccccc1,-0.501,-1.86 (inactive),-0.6 (inactive),-0.684 (inactive),0.218 (inactive),-0.364 (inactive),0.289 (inactive),-1.01 (inactive),-0.652,-0.0344
CC(CCN1CCc2nc(-c3ccccc3)c(-c3ccccc3)cc2C1)=NO[C@H](C)c1cn([C@@H]2COC[C@H]2O)nn1,-0.233,-0.799 (inactive),-0.869 (inactive),-0.0119 (inactive),0.408 (inactive),-0.462 (inactive),0.532 (inactive),0.705 (inactive),-0.639,0.063
CC(C)=CCCC(C)=CCON=C1[C@H]2CCn3c(=O)n(Cc4cc5c(cc4Cl)OCO5)c(=O)n3[C@H]2[C@H](O)[C@@H]2O[C@H]12,-0.594,-0.696 (inactive),-0.738 (inactive),0.207 (inactive),-0.471 (inactive),-0.537 (inactive),-0.464 (inactive),-0.72 (inactive),-0.357,-0.224
CC(C)C[C@@H]1NC(=O)[C@H]2C[C@@H](C(=O)NCCCCCCN(C)C)[C@@H](c3cccc(OCCO)c3)N2C1=O,-0.233,-0.0693 (inactive),-0.891 (inactive),0.344 (inactive),-0.0059 (inactive),-0.159 (inactive),0.0442 (inactive),0.0484 (inactive),-0.992,0.0753
CCOC(=O)[C@H](Cc1ccccc1)NC(=O)CCC1CC(OC(=O)NCc2ccc3c(c2)OCO3)CC2(CCCC(COC(=O)NCC3CCCCC3)O2)O1 (stereo not given in full),1.19,-0.653 (inactive),0.625 (inactive),-0.0475 (inactive),-0.695 (inactive),0.104 (inactive),0.0066 (inactive),0.216 (inactive),0.419,0.257
CN(C)C(=O)[C@@]1(Cc2ccccc2)N=C(c2ccc(OCCCO)cc2)O[C@H]1c1ccccc1CN=[N+]=[N-],-0.412,-0.618 (inactive),-1.23 (inactive),0.519 (inactive),0.535 (inactive),-0.112 (inactive),-0.0193 (inactive),-0.139 (inactive),-1.23,0.215
CC(=O)OC[C@H]1O[C@H](CCON=C[C@@H](C)[C@H](OCc2ccccc2)C(C)C)C=C[C@@H]1OC(C)=O,-0.374,0.604 (inactive),-0.81 (inactive),-0.64 (inactive),0.0039 (inactive),-0.399 (inactive),-0.983 (inactive),-2.1 (inactive),-0.429,-0.215
CC(C)[C@@H](OCc1ccccc1)[C@H](C)C=NO[C@H](C)c1cn([C@H](CO)Cc2ccccc2)nn1,-1.01,-3.51 (inactive),-2.02 (inactive),-0.926 (inactive),-0.324 (inactive),-2.3 (inactive),-0.0325 (inactive),-0.0205 (inactive),-1.67,-0.0287
CCOC(=O)C[C@H]1[C@H](OC(=O)c2cc3ccccc3oc2=O)[C@@H](NC(=O)c2ccc3ccccc3n2)c2cc(OCCCO)ccc2N1C(=O)c1ccccc1,-0.983,-2.08 (inactive),-0.668 (inactive),-1.97 (inactive),-0.754 (inactive),-0.0333 (inactive),-0.341 (inactive),-0.753 (inactive),-0.599,0.217
CC(C)(C)N1C(=O)[C@H]2[C@H]3[C@H](O)[C@H](O)CC(=NOCc4ccccc4)[C@@H]3CC[C@H]2C1=O,-1.74,-0.245 (inactive),-0.637 (inactive),-1.36 (inactive),0.246 (inactive),-2.23 (inactive),-0.474 (inactive),-0.0278 (inactive),-1.34,-0.0735
COC(=O)CC=C[C@@H](C)[C@@H](C=NO[C@H](C)c1cn([C@@H]2COC[C@H]2O)nn1)OC,-0.879,-0.435 (inactive),-0.179 (inactive),-0.295 (inactive),0.666 (inactive),0.0782 (inactive),0.773 (inactive),0.878 (inactive),-0.359,-0.0206
COc1ccc(O[C@H]2C=C[C@@H](c3ccccc3)O[C@@H]2COC(=O)CCC(C)=NOC(C)CN2CCCCc3nc(C)c(C)cc32)cc1 (stereo not given in full),0.957,0.756 (inactive),1.1 (inactive),0.0159 (inactive),-0.279 (inactive),0.181 (inactive),0.825 (inactive),0.42 (inactive),0.948,0.533
